{
  "source": "PubChem BioAssay",
  "data": [
    {"experiment": "anti-His antibody binders, primary screen, artefact control for SMM control protein annotation, biochemical, small-molecule microarray, 635 nm fluorescence (AID 1128);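 note: score merges feature fluorescence with signal-to-noise for each printed compound spot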", "details": "anti-His Alexa647 antibody binding, higher = more signal", "values": [
      {"smiles": "CCOC(=O)C[C@H]1[C@H](OC(=O)Cc2ccc3c(c2)OCO3)[C@@H](NC(=O)Cc2ccc(OC)cc2)c2cc(OCCCO)ccc2N1C(=O)Cc1ccc(OC)cc1", "composite z-score": 0.247},
      {"smiles": "COC(=O)[C@@]1(Cc2ccccc2)[C@H]2c3cc(C(=O)N4CCCC4)n(Cc4ccc(OC)c(OC)c4)c3C[C@H]2CN1C(=O)c1ccccc1", "composite z-score": 0.682},
      {"smiles": "[N-]=[N+]=Nc1ccccc1C[C@]1(C(=O)N2CCOCC2)N=C(c2ccc(OCCCO)cc2)O[C@H]1c1ccccc1N=[N+]=[N-]", "composite z-score": 2.37},
      {"smiles": "CC(C)(C)N1CC=CC23O[C@@H]4/C=C\\CCCOC(=O)C4[C@H]2C(=O)N(CCCO)[C@@H]3C1=O", "note": "(stereo partly specified)", "composite z-score": 0.343},
      {"smiles": "COc1ccc(CCNC(=O)[C@@H]2c3ccccc3C(=O)N(Cc3ccccc3OC)[C@H]2c2ccc(CO)cc2)cc1", "composite z-score": 1.71},
      {"smiles": "NC(=O)NCC#Cc1ccc2c(c1)[C@]1(C(=O)N2)[C@H](c2ccc(OCCO)cc2)N2[C@H](c3ccccc3)[C@H](c3ccccc3)OC(=O)[C@H]2[C@@H]1C(=O)O", "composite z-score": 1.21},
      {"smiles": "COc1ccc(C(=O)Nc2ccc3c(c2)[C@@]2(O[C@H](CCO)[C@@H]([Si](C)(C)c4ccc(OC)cc4)[C@@H]2C)C(=O)N3Cc2ccccc2)cc1", "composite z-score": 0.829},
      {"smiles": "COC(=O)C1=CC(CCCO)=CC(c2cccs2)N(Cc2cc3c(cc2Br)OCO3)C=C1C(=O)OC", "note": "(stereo unspecified)", "composite z-score": 2.57},
      {"smiles": "O=C1O[C@H](c2ccccc2)[C@H](c2ccccc2)N2[C@H]1[C@@H](C(=O)O)[C@]1(C(=O)Nc3ccc(C#CCCO)cc31)[C@H]2c1ccc(OCCO)cc1", "composite z-score": 2.27},
      {"smiles": "CCOC(=O)C[C@H]1[C@H](OC(=O)Cc2ccc3c(c2)OCO3)[C@@H](NC(=O)c2ccc3ccccc3n2)c2cc(OCCCO)ccc2N1C(=O)Cc1ccc(OC)cc1", "composite z-score": 0.337},
      {"smiles": "O=C(NC1CC1)[C@@H]1c2ccccc2C(=O)N(Cc2cc(C(F)(F)F)cc(C(F)(F)F)c2)[C@H]1c1ccc(CO)cc1", "composite z-score": 0.399},
      {"smiles": "C=C(/C(=C/C[C@@H](OC(C)=O)c1cccc(OCCO)c1)c1cnc2ccccc2c1)C(C)C", "composite z-score": 0.607},
      {"smiles": "O=C1C2C=CC(C(O)c3cccs3)N(Nc3ccc([N+](=O)[O-])cc3)C2C(=O)N1c1ccccc1", "note": "(stereo unspecified)", "composite z-score": 0.482},
      {"smiles": "C[N+](C)(C)CCCC[C@@H]1NC(=O)[C@H]2C[C@@H](C(=O)NCCCCCNC(=O)CS)[C@@H](c3cccc(OCCO)c3)N2C1=O", "composite z-score": 1.38},
      {"smiles": "COCCOC(=O)N1C(=O)[C@@]2(c3cc(C#CCC(C(=O)OC)C(=O)OC)ccc31)[C@H](c1ccc(O)cc1)N1[C@H](c3ccccc3)[C@H](c3ccccc3)OC(=O)[C@H]1[C@@H]2C(=O)Nc1nc2ccccc2s1", "composite z-score": 1.15},
      {"smiles": "COC(=O)[C@@]1(Cc2ccc(OC)cc2)[C@H]2c3cc(C(=O)N4CCCC4)n(Cc4c(CO)[nH]cc(C)c4=O)c3C[C@H]2CN1C(=O)c1ccccc1", "composite z-score": 1},
      {"smiles": "O=C1C[C@]2(c3ccc([N+](=O)[O-])cc3)C(=O)N(C3CC3)c3cc(CO)ccc3[C@H]2N1C1CCCCC1", "composite z-score": -0.268},
      {"smiles": "C=C(COC)/C(=C/C[C@@H](OC(C)=O)c1ccccc1OCCO)c1cnc2ccccc2c1", "composite z-score": 0.782},
      {"smiles": "COCCOC(=O)N1C(=O)[C@@]2(c3cc(C#CC4(O)CCCCCC4)ccc31)[C@H](c1ccc(O)cc1)N1[C@H](c3ccccc3)[C@H](c3ccccc3)OC(=O)[C@H]1[C@@H]2C(=O)N1CCCCCCC1", "composite z-score": 1.01},
      {"smiles": "C=CCOC(=O)[C@@H]1[C@H]2C(=O)O[C@H](c3ccccc3)[C@H](c3ccccc3)N2[C@H](c2ccc(OCCOC(=O)[C@H]3C[C@H]4C(=O)N[C@@H](CCCCN(C)C)C(=O)N4[C@H]3c3ccc(O)cc3)cc2)[C@@]12C(=O)Nc1ccc(I)cc12", "composite z-score": 1.2},
      {"smiles": "COC(=O)C[C@H]1O[C@@]2(C[C@@H]1[Si](C)(C)C)C(=O)N(C)c1ccccc12", "composite z-score": 0.324},
      {"smiles": "C=CCC(OC(C)=O)[C@@H]1[C@@H](N(Cc2cc3ccccc3o2)C(=O)c2cccc3ccccc23)c2cc(OCCCO)ccc2N1C(=O)c1ccc2ccccc2n1", "note": "(stereo partly specified)", "composite z-score": -0.164},
      {"smiles": "COC(=O)[C@@]1(Cc2ccc(OC)cc2)[C@H]2c3cc(C(=O)N4CCCC4)n(CCn4cc([N+](=O)[O-])nc4C)c3C[C@H]2CN1C(=O)c1ccccc1", "composite z-score": 3.4},
      {"smiles": "CCCCCC1=C2CNC(CC(C)C)(C(=O)OC)C=C2C(C)C1=O", "note": "(stereo unspecified)", "composite z-score": 0.654},
      {"smiles": "O=C1C=C(c2ccccc2)C(=O)C2=C1CC([C@H]1Oc3ccccc3S(=O)(=O)N3CCC[C@@H]13)=CC2", "composite z-score": -0.105},
      {"smiles": "COCCOC(=O)N1C(=O)[C@@]2(c3cc(C#CCC(C(=O)OC)C(=O)OC)ccc31)[C@H](C(=O)Nc1nc3ccccc3s1)[C@H]1C(=O)O[C@H](c3ccccc3)[C@H](c3ccccc3)N1[C@@H]2c1ccc(O)cc1", "composite z-score": 0.777}
    ]}
  ]
}
